Source: PubChem BioAssay (NCI)
This is part of a sample that, as a whole, favours compounds with a hit. Of some 83,000 tested, about 20% had one in any assay.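 Activity criterion: percent growth below 10, measured after cells in 96-well plates were exposed to a single compound concentration for 48 hours.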 The source made the active and inactive calls.

Each compound was assayed on UACC-62 melanoma (assay: NCI-60 one-dose screen, 48 h (100 = growth as untreated, 0 = no growth, -100 = all killed)). Settings: 10 µM unless noted.

| SMILES | growth |
| --- | --- |
| O=C(Nc1ccc(CN2CCOCC2)c(C(F)(F)F)c1)c1nc2ccc3[nH]ncc3c2c2c1CCCC2 | 79.2% (inactive) |
| CC(C)[C@H]1CCC2=C3CC[C@]45OC(=O)[C@@]6(CCC(C)(C)C[C@H]64)CC[C@@]5(C)[C@]3(C)CC[C@@]21C | 59.3% [100 µM] (inactive) |
| Cc1ccc2c(c1)/C(=N\N=C/c1cn(C(C)C)c3ccccc13)C(=O)N2 | 50.1% (inactive) |
| COc1ccc(C(=O)c2nccc3cc(OC)c(OC)cc23)cc1OC | 96.4% (inactive) |
| Nc1cc(C(=O)O)[nH]c(=S)n1 | 95.2% (inactive) |
| CC1(C)CC[C@]2(C(=O)O)CC[C@]3(C)C(=CC[C@@H]4[C@@]5(C)C/C(=C/c6cccnc6)[C@H](O)C(C)(C)[C@@H]5CC[C@]43C)[C@@H]2C1 | -56% [100 µM] (active) |
| ClC1=C(Cl)C(Cl)=C(Cl)C1=Cc1ccccc1 | -77% (active) |
| CCCCC(CCCCCC(CCCC)C1NC(C)Cc2cc(OC)c(OC)cc21)C1NC(C)Cc2cc(OC)c(OC)cc21 (stereo unspecified) | -70% (active) |
| COc1ccccc1S(=O)Nc1ccccc1 (stereo unspecified) | 94.1% (inactive) |
| Cc1cnc(N)nc1OCC(C)(C)CNC(=O)c1cccc(-c2ccc(S(=O)(=O)Nc3ccc4c(c3)N(C(=O)C3CC3)CCC4)cc2)c1 | 47.8% (inactive) |
| C=C(C)[C@@H]1CC[C@]2(COC(=O)c3ccccc3C(=O)O)CC[C@]3(C)[C@H](CC[C@@H]4[C@@]5(C)CC[C@H](OC(=O)c6ccccc6C(=O)O)C(C)(C)[C@@H]5CC[C@]43C)[C@@H]12 | -18.7% [100 µM] (active) |
